# Compounds without any hit were thinned out: in the full panel of roughly 83,000, 20% have a hit.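 Cell lines were cultured in 96-well plates, exposed to a single compound concentration, and assessed for percent growth 48 hours later.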 Values without a mark were called inactive. The source made the active and inactive calls. Rule for the calls: active = growth percent below 10; inactive = the rest.
# Test system: MDA-MB-468 breast
# Test: NCI-60 one-dose screen, 48 h (100 = growth as untreated, 0 = no growth, -100 = all killed)
# Conditions: 10 µM unless noted
row,Compound,growth
1,CC(=O)Nc1nc(C)c(C(=O)N/N=C/c2cccn2C)s1,111%
2,C/C(=N\O)c1ccc(NC(=O)CSc2nnc(-c3ccccc3)n2-c2ccccc2)cc1,75.4%
3,O=C(/C=C/c1ccc(Cl)cc1)c1ccccc1,89.7%
4,C=C1CC[C@@H]2[C@](C)(COC(C)=O)[C@H](OC(C)=O)CC[C@@]2(C)[C@@H]1CC(Nc1ccc(S(=O)(=O)Nc2ncccn2)cc1)C1=CCOC1=O (some centres undefined),-54% (active)
5,COc1ccc(-c2nn(-c3cccc(Cl)c3)cc2-c2cc(-c3ccc(Br)cc3)nc(N)n2)cc1,95%
6,COc1ccc(-c2nc(/C=C3\C(=O)N(C)c4ccccc43)c3ccccn23)cc1,98.5%
7,Nc1nc(Cl)nc2c1ncn2C1O[C@H](CO)[C@@H](O)[C@@H]1F (some centres undefined),5.22% (active)
8,O=C(CNc1nnc(-c2ccc(Cl)cc2)o1)Nc1ccc(-c2nc3ccccc3s2)cc1,-10.2% (active)
9,CCN(CC)CCCNc1cccc2c(SCc3ccccc3)ccnc12,88.3%
10,Nc1nc(N)c2c(ccc3c2ccn3Cc2cccc([N+](=O)[O-])c2)n1,-84.7% (active)
11,O=C1SCN(Cc2ccccc2)CN1Cc1ccccc1,24.8%
12,Cc1n(Cc2ccc3ccccc3c2)c2ccccc2[n+]1Cc1ccc2ccccc2c1,-60.8% (active)
13,N#Cc1c(NC(=O)c2cccc(Br)c2)sc2c1CCCC2,59.3%
14,O=C(Nc1ccc(Cl)c(Cl)c1)OCn1ncc2ccc([N+](=O)[O-])cc21,87%

# From PubChem BioAssay (NCI)
